Data published in publication PMC5540273 (PLoS ONE, 2017).
“And” between values parts separate entries of the source, which are not always exact repeats. Equal values may be shown once. Read-outs that look alike come from different tables or passages of the source.

Experiments:
PIKFYVE = conditions: concentration: 1 μM, replicates: in singlicate, n = 1
PIM1 = conditions: concentration: 1 μM, replicates: in singlicate, n = 1
PIM2 = conditions: concentration: 1 μM, replicates: in singlicate; n = 1
PIM3 = conditions: concentration: 1 μM, replicates: in singlicate, n = 1
PIP5K1A = conditions: concentration: 1 μM, replicates: in singlicate, n = 1
PIP5K1C = conditions: concentration: 1 μM, replicates: in singlicate, n = 1
PIP5K2B = conditions: concentration: 1 μM, replicates: in singlicate, n = 1
PIP5K2C = test system: T1, PIP5K2C; conditions: concentration: 1 μM, replicates: in singlicate, n = 1
T1 construct: gene PIP4K2C

PKAC-alpha = test system: T2, PKAC-alpha; conditions: concentration: 1 μM, replicates: in singlicate, n = 1
T2 construct: gene PRKACA

PKAC-beta = test system: T3, PKAC-beta; conditions: concentration: 1 μM, replicates: in singlicate, n = 1
T3 construct: gene PRKACB

PKMYT1 = conditions: concentration: 1 μM, replicates: in singlicate, n = 1
PKN1 = conditions: concentration: 1 μM, replicates: in singlicate, n = 1
PKN2 = conditions: concentration: 1 μM, replicates: in singlicate, n = 1
PLK1 = conditions: concentration: 1 μM, replicates: in singlicate, n = 1
PLK2 = conditions: concentration: 1 μM, replicates: in singlicate, n = 1
PLK3 = conditions: concentration: 1 μM, replicates: in singlicate, n = 1
PLK4 = conditions: concentration: 1 μM, replicates: in singlicate, n = 1
PRKCD = conditions: concentration: 1 μM, replicates: in singlicate, n = 1
PRKCE = conditions: concentration: 1 μM, replicates: in singlicate, n = 1
PRKCH = conditions: concentration: 1 μM, replicates: in singlicate, n = 1
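Note: KINOMEscan kinase panel screen.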

## [2H]C([2H])(c1cccc(C(F)(F)F)c1C)n1ccn2c(=O)nc(N3CCOCC3)cc12 [GSK2336394]
PIKFYVE
  %Inh: 0%
PIM1
  %Inh: 0%
PIM2
  %Inh: 0%
PIM3
  %Inh: 0%
PIP5K1A
  %Inh: 0%
PIP5K1C
  %Inh: 31%
PIP5K2B
  %Inh: 4%
PIP5K2C
  %Inh: 0%
PKAC-alpha
  %Inh: 0%
PKAC-beta
  %Inh: 12%
PKMYT1
  %Inh: 0%
PKN1
  %Inh: 39%
PKN2
  %Inh: 0%
PLK1
  %Inh: 0%
PLK2
  %Inh: 0%
PLK3
  %Inh: 0%
PLK4
  %Inh: 0%
PRKCD
  %Inh: 6%
PRKCE
  %Inh: 2%
PRKCH
  %Inh: 0%

## CN(C1=C(c2ccccc2)C(=O)NC1=O)c1ccccc1 [SB-334860]
PIKFYVE
  %Inh: 10%
PIM1
  %Inh: 19%
PIM2
  %Inh: 0%
PIM3
  %Inh: 0%
PIP5K1A
  %Inh: 8%
PIP5K1C
  %Inh: 37%
PIP5K2B
  %Inh: 7%
PIP5K2C
  %Inh: 10%
PKAC-alpha
  %Inh: 4%
PKAC-beta
  %Inh: 0%
PKMYT1
  %Inh: 8%
PKN1
  %Inh: 20%
PKN2
  %Inh: 0%
PLK1
  %Inh: 3%
PLK2
  %Inh: 2%
PLK3
  %Inh: 0%
PLK4
  %Inh: 21%
PRKCD
  %Inh: 0%
PRKCE
  %Inh: 22%
PRKCH
  %Inh: 6%

## CC(C)Oc1ccc2c(-c3ccnc(Nc4ccc(N5CCN(C)CC5)cc4)n3)cnn2n1 [GW696155]
PIKFYVE
  %Inh: 92.8%
PIM1
  %Inh: 37%
PIM2
  %Inh: 0%
PIM3
  %Inh: 42%
PIP5K1A
  %Inh: 14%
PIP5K1C
  %Inh: 47%
PIP5K2B
  %Inh: 73%
PIP5K2C
  %Inh: 87%
PKAC-alpha
  %Inh: 3%
PKAC-beta
  %Inh: 0%
PKMYT1
  %Inh: 0%
PKN1
  %Inh: 31%
PKN2
  %Inh: 4%
PLK1
  %Inh: 25%
PLK2
  %Inh: 62%
PLK3
  %Inh: 95.9%
PLK4
  %Inh: 96.8%
PRKCD
  %Inh: 0%
PRKCE
  %Inh: 28%
PRKCH
  %Inh: 0%

## NS(=O)(=O)CCc1cccc(Nc2nccc(-c3c(-c4cccc(NC(=O)c5c(F)cccc5F)c4)nn4ccccc34)n2)c1 [GSK336735]
PIKFYVE
  %Inh: 0%
PIM1
  %Inh: 0%
PIM2
  %Inh: 0%
PIM3
  %Inh: 0%
PIP5K1A
  %Inh: 0%
PIP5K1C
  %Inh: 36%
PIP5K2B
  %Inh: 0%
PIP5K2C
  %Inh: 17%
PKAC-alpha
  %Inh: 38%
PKAC-beta
  %Inh: 37%
PKMYT1
  %Inh: 0%
PKN1
  %Inh: 0%
PKN2
  %Inh: 0%
PLK1
  %Inh: 0%
PLK2
  %Inh: 25%
PLK3
  %Inh: 48%
PLK4
  %Inh: 12%
PRKCD
  %Inh: 40%
PRKCE
  %Inh: 0%
PRKCH
  %Inh: 32%

## O=C1NC(=O)C(N2CCc3ccccc32)=C1c1cccc(Cl)c1 [SB-408010]
PIKFYVE
  %Inh: 4%
PIM1
  %Inh: 16%
PIM2
  %Inh: 9%
PIM3
  %Inh: 6%
PIP5K1A
  %Inh: 0%
PIP5K1C
  %Inh: 39%
PIP5K2B
  %Inh: 0%
PIP5K2C
  %Inh: 0%
PKAC-alpha
  %Inh: 11%
PKAC-beta
  %Inh: 14%
PKMYT1
  %Inh: 20%
PKN1
  %Inh: 0%
PKN2
  %Inh: 3%
PLK1
  %Inh: 27%
PLK2
  %Inh: 0%
PLK3
  %Inh: 4%
PLK4
  %Inh: 25%
PRKCD
  %Inh: 0%
PRKCE
  %Inh: 19%
PRKCH
  %Inh: 13%

## NS(=O)(=O)c1cccc(-c2ccc3nccc(-c4cccc(S(N)(=O)=O)c4)c3c2)c1 [GW867253]
PIKFYVE
  %Inh: 21%
PIM1
  %Inh: 3%
PIM2
  %Inh: 0%
PIM3
  %Inh: 9%
PIP5K1A
  %Inh: 21%
PIP5K1C
  %Inh: 0%
PIP5K2B
  %Inh: 0%
PIP5K2C
  %Inh: 41%
PKAC-alpha
  %Inh: 0%
PKAC-beta
  %Inh: 0%
PKMYT1
  %Inh: 3%
PKN1
  %Inh: 0%
PKN2
  %Inh: 11%
PLK1
  %Inh: 24%
PLK2
  %Inh: 19%
PLK3
  %Inh: 30%
PLK4
  %Inh: 14%
PRKCD
  %Inh: 23%
PRKCE
  %Inh: 18%
PRKCH
  %Inh: 0%

## N#Cc1ccc(-c2cc(-c3c[nH]nc3-c3ccccn3)ccn2)cc1 [GW693028]
PIKFYVE
  %Inh: 0%
PIM1
  %Inh: 0%
PIM2
  %Inh: 0%
PIM3
  %Inh: 0%
PIP5K1A
  %Inh: 7%
PIP5K1C
  %Inh: 71%
PIP5K2B
  %Inh: 23%
PIP5K2C
  %Inh: 7%
PKAC-alpha
  %Inh: 0%
PKAC-beta
  %Inh: 0%
PKMYT1
  %Inh: 1%
PKN1
  %Inh: 0%
PKN2
  %Inh: 0%
PLK1
  %Inh: 0%
PLK2
  %Inh: 0%
PLK3
  %Inh: 0%
PLK4
  %Inh: 0%
PRKCD
  %Inh: 0%
PRKCE
  %Inh: 16%
PRKCH
  %Inh: 18%

## Cc1cccc(-c2nc(Nc3ccc4ncsc4c3)c3ccccc3n2)n1 [GW867588]
PIKFYVE
  %Inh: 54%
PIM1
  %Inh: 9%
PIM2
  %Inh: 0%
PIM3
  %Inh: 16%
PIP5K1A
  %Inh: 27%
PIP5K1C
  %Inh: 4%
PIP5K2B
  %Inh: 0%
PIP5K2C
  %Inh: 18%
PKAC-alpha
  %Inh: 11%
PKAC-beta
  %Inh: 21%
PKMYT1
  %Inh: 9%
PKN1
  %Inh: 14%
PKN2
  %Inh: 0%
PLK1
  %Inh: 12%
PLK2
  %Inh: 19%
PLK3
  %Inh: 16%
PLK4
  %Inh: 14%
PRKCD
  %Inh: 7%
PRKCE
  %Inh: 27%
PRKCH
  %Inh: 0%

## Cl.Cl.Cl.Fc1ccc(-c2ncn(C3CCNCC3)c2-c2ccnc(Nc3ccccc3)n2)cc1 [SB-238039]
PIKFYVE; 1 µM
  %Inh: 5% and 24%
PIM1; 1 µM
  %Inh: 15% and 2%
PIM2
  %Inh: 0%
PIM3; 1 µM
  %Inh: 19% and 0%
PIP5K1A; 1 µM
  %Inh: 46% and 0%
PIP5K1C; 1 µM
  %Inh: 25% and 0%
PIP5K2B; 1 µM
  %Inh: 24% and 0%
PIP5K2C; 1 µM
  %Inh: 48% and 41%
PKAC-alpha; 1 µM
  %Inh: 64% and 46%
PKAC-beta; 1 µM
  %Inh: 73% and 65%
PKMYT1; 1 µM
  %Inh: 0% and 1%
PKN1; 1 µM
  %Inh: 0% and 9%
PKN2; 1 µM
  %Inh: 0% and 24%
PLK1; 1 µM
  %Inh: 4% and 0%
PLK2; 1 µM
  %Inh: 6% and 0%
PLK3; 1 µM
  %Inh: 15% and 0%
PLK4; 1 µM
  %Inh: 7% and 26%
PRKCD; 1 µM
  %Inh: 66% and 28%
PRKCE; 1 µM
  %Inh: 69% and 29%
PRKCH; 1 µM
  %Inh: 58% and 19%
